Compound activity (PubChem)
Sampled rows, rich in hits. Any-hit rate of the full collection: about 1%.
Bfl-1 A1 inh: inhibitors of the anti-apoptotic protein A1, read as caspase activation | MEF A1-2A-BIM cells, Caspase-Glo 3/7 luminescence, 3 h; percent of clofoctol response, vehicle zero | caspase activation, % (concentration not given with the values) | 330,000 tested, 0.066% active | AID 2462;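 active means over half of replicate activation scores above 10%, or exactly half above 10 with the replicate mean above 10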
GC-B act: GC-B (human) receptor activation; HEK293-GC-B cells, CNP EC30, cGMP TR-FRET; 0% at EC30 CNP, 100% saturating CNP; activation, % at 10 µM; 370,000 tested, 0.11% active; AID 1920062;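 active means activation at 10 µM reaching about 35% in either raw or pattern-adjusted values, limit read from the data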
GC-A act: GC-A (human) enzyme activation; HEK293 GC-A cells, cGMP TR-FRET, EC30 ANP; 0% at EC30 ANP, 100% saturating ANP; activation, % at 10 µM; 370,000 tested, 0.14% active; AID 1671463; in the data active means activation above about 40%
Target sequence (P16066 whole entry, looked up): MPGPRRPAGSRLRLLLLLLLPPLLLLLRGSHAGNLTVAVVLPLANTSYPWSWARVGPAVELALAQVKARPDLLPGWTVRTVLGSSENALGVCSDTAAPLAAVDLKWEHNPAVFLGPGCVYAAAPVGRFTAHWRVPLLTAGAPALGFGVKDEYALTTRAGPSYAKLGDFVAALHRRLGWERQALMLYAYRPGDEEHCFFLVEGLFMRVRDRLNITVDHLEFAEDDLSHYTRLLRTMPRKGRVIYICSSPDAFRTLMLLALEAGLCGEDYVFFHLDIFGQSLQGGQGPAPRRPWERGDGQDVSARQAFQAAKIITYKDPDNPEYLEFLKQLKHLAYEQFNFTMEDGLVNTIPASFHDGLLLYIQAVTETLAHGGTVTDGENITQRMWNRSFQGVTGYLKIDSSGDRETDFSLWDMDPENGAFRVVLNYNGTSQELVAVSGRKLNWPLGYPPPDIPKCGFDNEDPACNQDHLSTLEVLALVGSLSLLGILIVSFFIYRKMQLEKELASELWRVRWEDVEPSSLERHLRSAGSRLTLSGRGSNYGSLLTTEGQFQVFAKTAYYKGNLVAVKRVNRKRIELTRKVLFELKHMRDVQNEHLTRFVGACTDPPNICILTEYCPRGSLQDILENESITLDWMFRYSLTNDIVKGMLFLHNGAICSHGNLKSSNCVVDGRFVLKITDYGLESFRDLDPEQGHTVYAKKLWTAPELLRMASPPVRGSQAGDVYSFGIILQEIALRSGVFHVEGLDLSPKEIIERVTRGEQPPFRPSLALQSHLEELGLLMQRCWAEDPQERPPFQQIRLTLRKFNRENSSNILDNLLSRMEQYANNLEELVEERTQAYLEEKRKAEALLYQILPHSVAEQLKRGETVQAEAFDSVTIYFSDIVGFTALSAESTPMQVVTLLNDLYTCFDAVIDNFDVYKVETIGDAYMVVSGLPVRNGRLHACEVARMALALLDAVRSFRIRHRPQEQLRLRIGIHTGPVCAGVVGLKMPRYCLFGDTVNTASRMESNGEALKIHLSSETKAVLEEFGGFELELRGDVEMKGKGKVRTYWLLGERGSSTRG
TAG inh: inhibitors of triacylglycerol accumulation; inhibition, % at 12.5 µM; H9c2 cells, Nile Red lipid (TAG) fluorescence; cells loaded with 200 µM oleic acid; 230,000 tested, 0.66% active; AID 651582;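 active means pattern-corrected inhibition of lipid staining of at least 50% with the nuclear-stain viability signal not falling by more than 50%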;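 further: 0% = DMSO wells and 100% = triacsin C control wells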
HSV augment: increases HSV replication in cells | HSV replication augmentation in cells, fold increase | maximum fold increase | 220,000 tested, 0.005% active | AID 1956; in the data active means maximum fold increase above about 1.5; tested in PC3 cells
Efflux pump inh: blocks antifungal efflux pumps in multiplex yeast assay | S. cerevisiae Candida pump triplex, Nile Red efflux | inhibition, % at 10 µM | 330,000 tested, 0.44% active | AID 485275;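 active means plate passing quality check with inhibition over a set limit, or well fluorescence over plate mean plus 4 SD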;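 further: Nile Red retained in pooled yeast measured as flow cytometry median fluorescence; 0% = buffer negative control and 100% = Enniatin B positive control; higher means more Nile Red kept so more efflux inhibition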
An asterisk follows results filed as active; i = inactive; · = no result given.

SMILES	Bfl-1 A1 inh	GC-B act	GC-A act	TAG inh	HSV augment	Efflux pump inh
CCOc1ccc(-n2c(SCC(=O)Nc3cccc4ccccc34)nnc2-c2cccs2)cc1	·	-2	1	·	·	·
Cc1ccc(NC(=O)Cc2cccc(OC(F)(F)F)c2)c(S(=O)(=O)N2CCOCC2)c1	·	6	4	·	·	·
Cn1c(=O)c2cc(NC(=O)Cc3cccnc3)ccc2n1-c1ccc2ccccc2c1	·	68*	47*	7	·	·
CNC(=O)N(O)C1N(/N=C/c2ccccc2O)C(=S)SC1(C)C (centres undefined)	1	-2	-1	0	i	0
COCOCCn1cc(CN2CCS(=O)(=O)N(Cc3ccc(-c4ccc(Cl)cc4)cc3)C(C)C2=O)nn1 (centres undefined)	·	-3	49*	-17	·	·
CCSc1nnc(NC(=O)c2cccc(OCc3c(C)noc3C)c2)s1	0	3	3	12	i	0
C=CCN1C(=O)[C@@H](CC(=O)N2CCSCC2)[C@]2(C(=O)OCC)CCCCC/C=C/12	·	7	-1	·	·	·
Clc1ncnc2c1oc1ccccc12	-1	34	53*	19	i	0
COc1cc(-c2cc(NC=O)c3ncc(-c4ccccc4)n3c2)cc(OC)c1OC	·	35*	24	5	·	·
C[C@H](NS(=O)(=O)OCC(Cl)(Cl)Cl)C1CC1c1ccccc1 (some centres undefined)	1	-1	0	35	·	0
Cn1cc(Cl)c(C(=O)NC(=S)Nc2sc3c(c2C#N)CCCCC3)n1	0	3	-6	1	i	0
CCC(=O)N1CCN(c2nc(CC)nc3sc4c(c23)CCCC4)CC1	1	-3	-11	·	·	0
O=Nc1c(-c2c(O)[nH]c3cc(Br)ccc23)[nH]c2ccccc12	-1	18	33	84*	·	0
CCCCn1c(N)c(N(CC(C)C)C(=O)CN2C(=O)C3CCCCC3C2=O)c(=O)[nH]c1=O (centres undefined)	0	0	-2	8	·	0
CCOC(=O)[C@]12CCCC=C1N(Cc1ccc(OC)cc1)C(=O)[C@@H]2CC(=O)NCc1cccc(C(F)(F)F)c1	·	3	-1	·	·	·
Cc1cc(-c2n[nH]c(=S)n2N=Cc2cccc(Oc3ccccc3)c2)n[nH]1	·	-1	3	·	·	·
COc1ccc(-c2c[n+](CC(=O)OC3CC(C)CCC3C(C)C)c3n2CCC3)cc1 (centres undefined)	0	1	-3	7	i	0
O=C(Nc1cccc([N+](=O)[O-])c1)c1ccc2c(c1)C(=O)N(c1ccccn1)C2=O	0	10	42*	·	·	0
COC(=O)C12C=C3CC(c4ccc(C(F)(F)F)cc4)=C3C(=O)N1Cc1[nH]c3ccccc3c1C2 (centres undefined)	·	9	4	·	·	·
CCCOc1ccc(-c2c(C(=O)N/N=C/c3ccc(OCC)cc3)nnn2-c2nonc2N)cc1	1	6	7	·	i	0
COc1ccccc1Cn1nnc2c(=O)[nH]c(C3CCN(C(=O)c4ccccc4Cl)CC3)nc21	0	48*	36	6	i	0
COc1ccc(C2=Nn3c(nnc3-c3ccccc3OC)SC2)cc1OC	0	7	0	60*	i	0
CCn1c(SCC(=O)Nc2cccc(NC(C)=O)c2)nc2c([nH]c3ccccc32)c1=O	-1	-1	1	17	·	0
COc1ccc(-c2cc(=O)oc3c(C)c(OC(C)C(C)=O)ccc23)cc1 (centres undefined)	2	0	7	·	·	0
NC(=O)CCCn1c(C(=O)c2cc(Cl)c(N)c(Cl)c2)c2ccc(C(F)(F)F)cc2[n+]1[O-]	0	84*	-2	8	·	0
SMILES	Bfl-1 A1 inh	GC-B act	GC-A act	TAG inh	HSV augment	Efflux pump inh
Clc1cccc(-c2cc3nc4c(c(N5CCN(c6cnccn6)CC5)n3n2)CCCC4)c1	-1	-2	-3	62*	i	0
CC(C)(C)OC(=O)N1CC=C2C(C#N)=C(N)C(C#N)(C#N)[C@H](c3cccnc3)[C@H]2C1	0	-1	48*	·	i	0
C[C@@]12C(=O)Nc3cc(Cl)ccc3C(=O)N1[C@H]1c3cc(Br)ccc3OC[C@@H]1[C@@H]2c1ccccc1	1	-4	-3	53*	·	0
CCc1ccccc1-c1cc(C(C)=O)c2n(c1=O)CCC2	·	3	0	·	·	·
COc1ccc(-c2cc(NC=O)c3ncc(-c4ccc(C(C)=O)cc4)n3c2)cc1OC	·	26	15	24	·	·
Oc1ccc(C=Nc2ccccc2-c2nc3ccccc3[nH]2)cc1	-1	45*	39	·	i	0
Cc1cccc(N2CCN(C(=O)c3cc(S(=O)(=O)N(C)C)ccc3Cl)CC2)c1C	·	-3	-4	·	·	·
CCOC(=O)CC[C@H]1CC[C@]2(CCCN(C3CCCCC3)C2)O1	·	-1	3	·	·	·
Cc1ccc(S(=O)(=O)c2nc(S(=O)(=O)c3ccc(C)cc3)c(NCc3ccco3)s2)cc1	1	4	3	·	i	0
COc1cc(NC(=O)NC2CCCCN(Cc3ccc(Cl)cc3)C2=O)cc(OC)c1 (centres undefined)	·	9	3	·	·	·
CN(CCO)S(=O)(=O)c1ccc2c(c1)C(=NO)c1cc(S(=O)(=O)N(C)CCO)ccc1-2	0	-1	9	14	i	0
O=C(N/N=C/c1cccc2nccnc12)c1ccccc1O	-1	-5	-4	24	i	0
CCN1CCCC1CNC(=O)c1cc2c(-c3ccc(Cl)cc3)nn(C)c2s1 (centres undefined)	-1	·	·	53*	i	0
Cc1ccc2c(c1)C1CS(=O)(=O)N(CCc3ccccc3)CN1C2 (centres undefined)	·	-2	0	·	·	·
O=c1c2ccccc2nc2n1CCc1c-2[nH]c2ccccc12	-4	16	17	6	·	0
COC(=O)c1c(NC(=O)c2ccc([N+](=O)[O-])o2)sc2c1CCN(C(C)C)C2	0	3	0	59*	·	0
CS(=O)(=O)Nc1ccc(C2=NN(C(=O)c3cccc(F)c3)C(c3cccs3)C2)cc1 (centres undefined)	5.4*	-8	-41	·	·	0
Clc1ccc(-c2nc3ncccn3c2Nc2ccc3c(c2)OCCO3)cc1	0	42*	45*	5	i	0
CCOC(=O)C1CCN(C(=O)C(C)(C)NC(=O)Nc2ccc(C(F)(F)F)cc2Cl)CC1	·	-8	-5	·	·	·
CCCCCCCCSC1=CC(=O)C(OC)=C(OC)C1=O	·	8	45*	98	·	·
COC(=O)[C@]12C[C@H](CC(=O)N3CCCC3)C(=O)N(Cc3ccco3)C1=C[C@H](COCc1ccccc1)O[C@@H]2C	·	-2	0	·	·	·
CCOc1ccc(S(=O)(=O)N(C)C)cc1-c1nc2c(C(C)(C)C)nn(C)c2c(=O)[nH]1	0	68*	58*	·	i	0
CC1=NN(c2ccccc2)C(=O)/C1=C\C=C\c1ccccc1	-1	-7	-1	-15	i	0
O=[N+]([O-])c1c(Nc2ccccn2)cc(Cl)c2nonc12	-2	43*	50*	113	i	11*
Cc1cc(Br)cn2c(Cc3ccccc3)c(-c3ccco3)nc12	·	35*	32	·	·	·
NC(=S)N/N=C/c1ccc(C23CC4CC(CC(C4)C2)C3)cc1	1	·	·	·	·	0.6*
COc1ccc2nc3cc(Cl)ccc3c(Nc3ccc(O)c(CN4CCN(C)CC4)c3)c2c1	·	-1	9	54*	·	·
Oc1cc(-c2cccnc2)cc2cccnc12	1	-3	-1	56*	·	0
CC(=O)C1=NN(c2ccccc2)C(c2cccs2)N1c1ccccc1 (centres undefined)	-1	·	·	·	1.5*	0
